# Active and inactive are the calls of the source.
# Columns and labels:
# [1] = small molecules captured by biotinylated probe aFSTL3 – biochemical, small-molecule microarray, fluorescence 635/667, stem cell growth factor project, primary screen (AID 1064); settings: higher = more signal;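 further: measures binding of the biotinylated anti-FSTL3 antibody to printed compounds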
# [2] = binders from COS7 lysate, DM2A8 probe, primary screen, torsin A project, cell lysate, small-molecule microarray, fluorescence 635/667 (AID 1065); settings: higher = more signal, COS7 lysate expressing mutant human TOR1A
# [3] = small molecules captured by biotinylated probe aFGF2 – biochemical, small-molecule microarray, fluorescence 635/667, stem cell growth factor project, primary screen (AID 1067); settings: higher = more signal;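 further: measures binding of biotinylated aFGF2 protein to printed compounds on slides; z-score merges feature fluorescence and signal-to-noise across triplicate slides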
# [4] = small molecules captured by biotinylated probe aFGF10 – biochemical, small-molecule microarray, fluorescence 635/667, stem cell growth factor project, primary screen (AID 1071); settings: higher = more signal;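 further: score merges 667 nm spot intensity and signal to noise from triplicate slides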
# [5] = molecular target: Neurogenic locus notch homolog protein 2 (Homo sapiens) (UniProt Q04721); test: small molecules binding Notch2 protein – biochemical, small-molecule microarray, 635 nm fluorescence, stem cell growth factors, primary screen (AID 1073); settings: higher = more signal
# Chain of Neurogenic locus notch homolog protein 2 (Homo sapiens) (Q04721 whole entry, looked up, canonical isoform): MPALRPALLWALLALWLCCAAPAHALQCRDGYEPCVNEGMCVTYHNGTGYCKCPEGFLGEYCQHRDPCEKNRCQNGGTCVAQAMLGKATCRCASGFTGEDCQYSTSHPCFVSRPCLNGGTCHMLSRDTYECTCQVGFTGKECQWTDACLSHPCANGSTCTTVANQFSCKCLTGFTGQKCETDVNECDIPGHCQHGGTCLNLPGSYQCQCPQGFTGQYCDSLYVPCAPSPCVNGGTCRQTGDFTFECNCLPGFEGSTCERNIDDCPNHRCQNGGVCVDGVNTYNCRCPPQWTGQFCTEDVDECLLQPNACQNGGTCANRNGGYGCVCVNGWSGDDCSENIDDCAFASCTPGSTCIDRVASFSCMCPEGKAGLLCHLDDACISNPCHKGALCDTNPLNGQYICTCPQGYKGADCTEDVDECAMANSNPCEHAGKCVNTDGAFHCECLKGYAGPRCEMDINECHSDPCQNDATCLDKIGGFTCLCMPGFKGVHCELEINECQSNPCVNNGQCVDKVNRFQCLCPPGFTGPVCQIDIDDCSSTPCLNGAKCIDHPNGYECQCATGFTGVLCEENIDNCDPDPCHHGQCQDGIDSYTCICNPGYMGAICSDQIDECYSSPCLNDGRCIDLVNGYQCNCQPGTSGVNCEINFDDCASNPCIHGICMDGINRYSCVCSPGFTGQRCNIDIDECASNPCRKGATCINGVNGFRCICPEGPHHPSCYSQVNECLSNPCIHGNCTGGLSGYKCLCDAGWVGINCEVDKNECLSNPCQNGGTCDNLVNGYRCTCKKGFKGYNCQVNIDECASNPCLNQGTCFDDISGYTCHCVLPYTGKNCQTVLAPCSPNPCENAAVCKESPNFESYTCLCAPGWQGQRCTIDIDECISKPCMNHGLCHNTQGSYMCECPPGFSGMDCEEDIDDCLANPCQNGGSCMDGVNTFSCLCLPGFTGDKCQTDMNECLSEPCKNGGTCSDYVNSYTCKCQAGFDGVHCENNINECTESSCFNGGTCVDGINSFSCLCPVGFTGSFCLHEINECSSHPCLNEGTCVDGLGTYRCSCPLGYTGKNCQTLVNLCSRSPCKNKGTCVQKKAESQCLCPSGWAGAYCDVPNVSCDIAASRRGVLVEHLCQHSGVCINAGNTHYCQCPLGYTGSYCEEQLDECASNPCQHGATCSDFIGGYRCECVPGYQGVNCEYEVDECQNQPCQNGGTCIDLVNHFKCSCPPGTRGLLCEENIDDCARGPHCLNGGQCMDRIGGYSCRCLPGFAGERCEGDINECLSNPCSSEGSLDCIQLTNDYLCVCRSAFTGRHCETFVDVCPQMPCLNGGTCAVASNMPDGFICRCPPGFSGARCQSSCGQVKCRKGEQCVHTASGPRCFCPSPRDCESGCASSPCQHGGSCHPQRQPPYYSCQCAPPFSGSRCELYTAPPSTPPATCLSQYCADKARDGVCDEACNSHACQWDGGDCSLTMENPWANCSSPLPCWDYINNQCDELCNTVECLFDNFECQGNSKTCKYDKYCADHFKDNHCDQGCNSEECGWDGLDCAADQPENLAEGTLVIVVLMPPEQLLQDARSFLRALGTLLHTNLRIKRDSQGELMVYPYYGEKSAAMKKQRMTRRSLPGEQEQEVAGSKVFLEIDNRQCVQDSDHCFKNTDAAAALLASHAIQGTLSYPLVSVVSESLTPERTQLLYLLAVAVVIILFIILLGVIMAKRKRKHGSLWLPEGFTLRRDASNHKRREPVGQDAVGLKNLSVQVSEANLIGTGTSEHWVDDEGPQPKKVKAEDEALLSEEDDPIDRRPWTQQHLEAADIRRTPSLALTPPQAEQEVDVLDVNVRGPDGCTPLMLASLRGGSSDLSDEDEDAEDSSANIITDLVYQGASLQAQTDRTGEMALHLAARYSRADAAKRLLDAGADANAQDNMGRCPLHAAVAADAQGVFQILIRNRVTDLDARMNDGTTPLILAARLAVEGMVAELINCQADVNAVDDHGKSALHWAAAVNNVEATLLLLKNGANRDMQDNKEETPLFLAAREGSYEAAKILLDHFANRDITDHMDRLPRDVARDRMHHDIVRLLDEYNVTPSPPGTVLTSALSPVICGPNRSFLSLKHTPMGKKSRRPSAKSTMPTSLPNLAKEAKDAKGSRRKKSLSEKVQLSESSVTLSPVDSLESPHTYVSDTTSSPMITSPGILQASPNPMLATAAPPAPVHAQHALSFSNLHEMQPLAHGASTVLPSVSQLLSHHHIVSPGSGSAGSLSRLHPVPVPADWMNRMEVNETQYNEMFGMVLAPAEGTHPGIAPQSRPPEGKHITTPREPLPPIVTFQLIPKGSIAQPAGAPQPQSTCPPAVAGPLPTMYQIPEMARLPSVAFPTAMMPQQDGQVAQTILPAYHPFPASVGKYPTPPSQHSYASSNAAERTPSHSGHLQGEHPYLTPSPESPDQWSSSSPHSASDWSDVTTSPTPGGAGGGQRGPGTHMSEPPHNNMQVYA
# [6] = molecular target: Pro-neuregulin-1, membrane-bound isoform (Homo sapiens) (UniProt Q02297); test: small molecules binding neuregulin-1 protein – biochemical, small-molecule microarray, fluorescence 635/667, psychiatric disease protein project, primary screen (AID 1075); settings: NRG1 binding, 635 nm fluorescence, higher = more signal;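 further: score combines 667 nm spot fluorescence with signal to noise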
# [7] = test system: Neuregulin-1 EGF-like domain; test: small molecules binding NRG1 EGF domain – biochemical, small-molecule microarray, 635 nm fluorescence, primary screen (AID 1081); settings: higher = more signal;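 further: binding of the protein to compounds printed on small-molecule microarray slides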
# [8] = FRG1 expression reporter modulators in myotubes – cell-based, C2C12 myotubes, firefly/Renilla luciferase, luminescence, FRG1 inhibition for FSHD, primary screen (AID 1084); settings: FRG1 promoter luciferase, higher = more signal, called active from +8 up or from −8 down
# [9] = small molecules captured by biotinylated probe aFST – biochemical, small-molecule microarray, fluorescence 635/667, stem cell growth factor project, primary screen (AID 1086); settings: higher = more signal;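 further: score merges 667 nm fluorescence with signal-to-noise of each printed compound spot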
# [10] = binders of probe aHhip on microarray, primary screen, stem cell growth factor project, biochemical, small-molecule microarray, fluorescence 635/667 (AID 1087); settings: higher = more signal;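 further: score merges spot fluorescence at 667nm with spot signal to noise ratio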
# [11] = test system: PRMT1 (protein arginine N-methyltransferase 1); test: small molecules binding arginine methyltransferase PRMT1 – biochemical, small-molecule microarray, 635 nm fluorescence, primary screen (AID 1088); settings: higher = more signal;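 further: binding of Prmt1 protein to compounds spotted on small-molecule microarray slides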
# [12] = growth effects on S. cerevisiae YJM789 – YJM789 clinical isolate, OD600, 24 h, basal, primary screen (AID 1089); settings: higher = more signal, called active from +8 up or from −8 down;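 further: growth of clinical yeast isolate S. cerevisiae YJM 789 seeded 1000 cells per well; test concentration not given here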
# [13] = S. pombe growth modifiers, basal conditions – strain 972, OD600, 24 h, no modulator, primary screen (AID 1090);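 further: basal condition with compound alone and no growth modifier present; test concentration not given here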; settings: S. pombe 972 growth, higher = more signal, called active from +8 up or from −8 down
# [14] = budding yeast growth modifiers under rapamycin – strain BY4716, OD600, 96 h, primary screen (AID 1091); further: test concentration not given here; settings: S. cerevisiae BY4716 + rapamycin, higher = more signal, called active from +8 up or from −8 down
# [15] = molecular target: Torsin-1A-interacting protein 2 (Homo sapiens) (UniProt Q8NFQ8); test: small molecules binding lysate-expressed LULL1 – cell lysate, human LULL1 lysate, 635/667 nm fluorescence, primary screen (AID 1092); settings: small-molecule microarray, hLULL1 lysate binding, 635 nm fluorescence; higher = more signal;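 further: probe is lysate of COS7 cells overexpressing human LULL1; score merges per-feature 667 nm fluorescence with signal-to-noise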
# [16] = optical density change of DRC41 E. coli – strain DRC41, OD650, 24 h, E. coli filamentation project, primary screen (AID 1093);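 further: MC1000 strain lacking acrAB efflux and sulA so SOS filamentation is blocked; test concentration not given here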; settings: E. coli DRC41 growth, higher = more signal, called active from +8 up or from −8 down
# [17] = probe aLefty2 binding to arrayed compounds – biochemical, biotinylated probe, 635/667 nm fluorescence, primary screen (AID 1094); settings: small-molecule microarray, higher = more signal;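 further: score merges spot fluorescence near 667 nm with spot signal-to-noise ratio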
# [18] = test system: Noggin (protein binding on small-molecule microarray); test: small molecules binding Noggin protein – biochemical, 635/667 nm fluorescence, primary screen (AID 1095); settings: 635 nm fluorescence, higher = more signal;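 further: score merges 667 nm feature fluorescence with signal to noise over triplicate slides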
# [19] = molecular target: Neurogenic locus notch homolog protein 3 (Homo sapiens) (UniProt Q9UM47); test: small molecules binding NOTCH3 protein – biochemical, 635/667 nm fluorescence, primary screen (AID 1096); settings: small-molecule microarray, 635 nm fluorescence, higher = more signal
# Chain of Neurogenic locus notch homolog protein 3 (Homo sapiens) (Q9UM47 whole entry, looked up): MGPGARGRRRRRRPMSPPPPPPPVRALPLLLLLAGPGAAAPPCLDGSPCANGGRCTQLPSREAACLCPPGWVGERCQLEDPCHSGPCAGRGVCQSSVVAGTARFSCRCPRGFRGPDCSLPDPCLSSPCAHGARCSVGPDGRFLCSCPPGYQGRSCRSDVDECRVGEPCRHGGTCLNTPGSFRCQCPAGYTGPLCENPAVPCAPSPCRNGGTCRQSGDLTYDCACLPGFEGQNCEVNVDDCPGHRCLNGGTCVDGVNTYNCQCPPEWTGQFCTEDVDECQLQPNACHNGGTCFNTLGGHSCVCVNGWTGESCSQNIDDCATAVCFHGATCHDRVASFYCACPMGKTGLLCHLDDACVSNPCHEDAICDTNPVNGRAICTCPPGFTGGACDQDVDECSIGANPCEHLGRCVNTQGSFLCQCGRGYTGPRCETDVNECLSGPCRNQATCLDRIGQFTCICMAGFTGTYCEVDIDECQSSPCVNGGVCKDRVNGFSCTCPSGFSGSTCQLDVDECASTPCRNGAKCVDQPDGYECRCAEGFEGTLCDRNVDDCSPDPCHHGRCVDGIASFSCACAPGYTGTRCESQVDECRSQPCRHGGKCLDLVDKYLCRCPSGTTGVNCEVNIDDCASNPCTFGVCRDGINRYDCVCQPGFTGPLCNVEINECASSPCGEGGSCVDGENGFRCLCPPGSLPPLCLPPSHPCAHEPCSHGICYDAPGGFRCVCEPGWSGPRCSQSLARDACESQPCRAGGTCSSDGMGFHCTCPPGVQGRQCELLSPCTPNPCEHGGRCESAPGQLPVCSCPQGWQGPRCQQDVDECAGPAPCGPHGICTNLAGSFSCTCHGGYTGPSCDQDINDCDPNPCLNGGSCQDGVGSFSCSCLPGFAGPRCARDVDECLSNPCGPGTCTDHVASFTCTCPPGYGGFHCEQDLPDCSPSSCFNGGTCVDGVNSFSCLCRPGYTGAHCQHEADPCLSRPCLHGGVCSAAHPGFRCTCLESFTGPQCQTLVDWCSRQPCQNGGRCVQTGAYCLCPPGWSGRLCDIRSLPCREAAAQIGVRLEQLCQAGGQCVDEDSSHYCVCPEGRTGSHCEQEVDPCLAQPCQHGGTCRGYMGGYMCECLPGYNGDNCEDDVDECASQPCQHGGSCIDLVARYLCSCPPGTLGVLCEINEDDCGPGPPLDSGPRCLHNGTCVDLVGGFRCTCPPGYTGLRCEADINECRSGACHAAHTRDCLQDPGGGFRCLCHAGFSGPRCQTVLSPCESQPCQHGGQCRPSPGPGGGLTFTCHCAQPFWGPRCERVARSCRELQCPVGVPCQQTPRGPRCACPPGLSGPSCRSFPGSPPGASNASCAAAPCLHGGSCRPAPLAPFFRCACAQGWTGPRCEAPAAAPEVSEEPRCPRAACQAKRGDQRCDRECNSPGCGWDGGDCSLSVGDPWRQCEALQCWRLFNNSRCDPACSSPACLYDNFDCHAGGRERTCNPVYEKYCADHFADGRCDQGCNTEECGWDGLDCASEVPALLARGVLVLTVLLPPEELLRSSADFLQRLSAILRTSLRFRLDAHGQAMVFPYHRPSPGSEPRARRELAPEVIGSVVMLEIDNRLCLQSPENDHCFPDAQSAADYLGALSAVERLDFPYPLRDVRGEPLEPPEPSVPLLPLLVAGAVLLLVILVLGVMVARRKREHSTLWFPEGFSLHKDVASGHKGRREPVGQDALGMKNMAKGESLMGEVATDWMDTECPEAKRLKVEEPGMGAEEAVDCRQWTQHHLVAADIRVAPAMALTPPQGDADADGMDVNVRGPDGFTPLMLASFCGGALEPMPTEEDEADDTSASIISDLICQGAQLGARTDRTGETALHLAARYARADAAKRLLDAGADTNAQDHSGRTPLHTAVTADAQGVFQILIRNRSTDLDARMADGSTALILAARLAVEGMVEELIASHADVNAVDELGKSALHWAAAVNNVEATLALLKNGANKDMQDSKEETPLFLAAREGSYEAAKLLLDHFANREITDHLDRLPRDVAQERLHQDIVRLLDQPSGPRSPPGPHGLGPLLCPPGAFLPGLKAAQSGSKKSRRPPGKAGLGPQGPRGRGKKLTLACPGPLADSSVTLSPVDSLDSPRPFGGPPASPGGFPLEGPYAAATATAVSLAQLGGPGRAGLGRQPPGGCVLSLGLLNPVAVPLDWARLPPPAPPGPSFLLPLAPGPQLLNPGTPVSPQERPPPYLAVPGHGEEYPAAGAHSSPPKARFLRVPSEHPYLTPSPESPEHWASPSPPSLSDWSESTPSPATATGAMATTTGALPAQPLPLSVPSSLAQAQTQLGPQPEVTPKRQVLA
# [20] = probe aEGFR binding to arrayed compounds – biochemical, biotinylated probe, 635/667 nm fluorescence, primary screen (AID 1097); settings: small-molecule microarray, higher = more signal;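 further: probe is a biotinylated anti-EGFR antibody binding compounds printed on slides; score combines fluorescence near 667 nm and signal to noise of each spot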
Structure (SMILES),composite z-score [1],composite z-score [2],composite z-score [3],composite z-score [4],composite z-score [5],composite z-score [6],composite z-score [7],z-score [8],composite z-score [9],composite z-score [10],composite z-score [11],z-score [12],z-score [13],z-score [14],composite z-score [15],z-score [16],composite z-score [17],composite z-score [18],composite z-score [19],composite z-score [20]
CN(C)CCCNC(=O)[C@@]1(c2ccc([N+](=O)[O-])cc2)CC(=O)N(C2CCCCC2)[C@@H]1c1ccc(CO)cc1I,0.284,1.05,-0.087,-0.0752,-0.0551,0.314,1.34,-0.635 (inactive),-0.364,-0.266,1.07,-1.13 (inactive),-20.1 (active),-3.11 (inactive),1.84,-0.112 (inactive),-0.147,0.331,0.215,-0.0679
Cc1ccc(S[C@]2(C(=O)NCC(F)(F)F)CC(=O)N(C(C)C)[C@@H]2c2ccc(CO)cc2I)cc1,0.163,-0.98,-0.04,0.0063,-0.806,1.08,-0.395,-0.0636 (inactive),-0.349,-0.374,-0.466,-0.0408 (inactive),-0.704 (inactive),2.23 (inactive),1.15,0.0493 (inactive),-0.0873,-1.13,-1.01,-0.2
Cc1ccc(S[C@]2(C(=O)NC3CC3)CC(=O)N(C3Cc4ccccc4C3)[C@@H]2c2ccc(CO)cc2)cc1,0.631,-0.233,0.11,-0.563,-0.363,1.08,0.836,-2.83 (inactive),-0.175,-0.134,1.38,-2.31 (inactive),-0.945 (inactive),-1.13 (inactive),3.08,2.12 (inactive),-0.0533,-0.878,0.19,-0.221
C=CC[C@]1(C(=O)NCCCOC)N=C(c2ccc(OCCCO)cc2)O[C@H]1c1ccccc1N=[N+]=[N-],0.149,-0.0693,0.119,0.751,1.39,0.94,0.989,0.665 (inactive),1.18,-0.192,1.55,-0.707 (inactive),-0.688 (inactive),1.47 (inactive),3.48,0.421 (inactive),0.0482,0.444,0.935,-0.265
COc1ccc([Si](C)(C)[C@H]2[C@H](CC(=O)N3CCC[C@H]3CO)O[C@@]3(C(=O)N(Cc4cccc(N5C(=O)c6cccc7cccc5c67)c4)c4ccccc43)[C@@H]2C)cc1,-0.354,-0.0115,0.0686,0.483,0.818,1.77,0.981,-4.24 (inactive),0.305,0.166,1.56,-0.0977 (inactive),0.696 (inactive),-0.15 (inactive),2.08,-0.0831 (inactive),0.031,1.57,1.05,-0.0549
